Results from PubChem BioAssay AID1159580 (chemical genetic matrix, 2015).
Out of some 5,500 compounds screened, about 2,000 (36%) were called active. Another 18% or so got no clear call; they are omitted. Rule as the data show it: active = normalized growth mostly below about 0.91 (no sharp cut-off); inconclusive = no clear call, values can overlap the other calls; inactive = mostly above about 0.92. The list shows a part of the results.

Test: chemical genetic growth profiling, strain panel (AID 1159580);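 also: tested at 20 µM; growth read once vehicle control cultures reached saturation at 30 °C; 1 = growth at the plate median or of vehicle wells; lower values mean less growth of the strain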
Details: growth OD
[1] = S. cerevisiae deletion strains, locus YHR030C, strain SLT2, active compounds read low
[2] = S. cerevisiae deletion strains, locus YHR079C, strain IRE1, active compounds read low
[3] = S. cerevisiae deletion strains, locus YJL095W, strain BCK1, active compounds read low
[4] = S. cerevisiae deletion strains, locus YJR066W, strain TOR1, active compounds read low
[5] = S. cerevisiae deletion strains, locus YLR113W, strain HOG1, active compounds read low
[6] = S. cerevisiae deletion strains, locus YNL183C, strain NPR1, active compounds read low
[7] = S. cerevisiae deletion strains, locus YOR231W, strain MKK1, active compounds read low
[8] = S. cerevisiae deletion strains, locus YPL256C, strain CLN2, active compounds read low
[9] = S. cerevisiae deletion strains, locus YDL101C, strain DUN1, active compounds read low

Measured: normalized growth

CNCC[C@H](Oc1cccc2ccccc12)c1cccs1
inactive: [1] 0.991 | [2] 0.993 | [3] 1 | [4] 0.924 | [5] 1.02 | [6] 0.938 | [7] 0.988 | [8] 0.987

CNC(=O)Sc1c(-c2ccc(Cl)cc2)nn(C(=O)NC)c1SC
inactive: S. cerevisiae deletion strains, locus YAR019C, strain CDC15, active compounds read low 0.979 | S. cerevisiae deletion strains, locus YBL105C, strain PKC1, active compounds read low 0.961 | S. cerevisiae deletion strains, locus YBR135W, strain CKS1, active compounds read low 0.949 | S. cerevisiae deletion strains, locus YBR136W, strain MEC1, active compounds read low 0.952 | S. cerevisiae deletion strains, locus YBR160W, strain CDC28, active compounds read low 0.961 | S. cerevisiae deletion strains, locus YDL017W, strain CDC7, active compounds read low 0.949 | S. cerevisiae deletion strains, locus YDL028C, strain MPS1, active compounds read low 0.941 | [9] 0.958 | S. cerevisiae deletion strains, locus YDL108W, strain KIN28, active compounds read low 0.94 | S. cerevisiae deletion strains, locus YDL132W, strain cdc53, active compounds read low 0.978 | S. cerevisiae deletion strains, locus YDR052C, strain DBF4, active compounds read low 0.939 | S. cerevisiae deletion strains, locus YDR054C, strain cdc34, active compounds read low 0.985 | S. cerevisiae deletion strains, locus YDR226W, strain ADK1, active compounds read low 0.952 | S. cerevisiae deletion strains, locus YFL009W, strain cdc4, active compounds read low 0.962 | S. cerevisiae deletion strains, locus YFL029C, strain CAK1, active compounds read low 0.974 | S. cerevisiae deletion strains, locus YFR003C, strain YPI1, active compounds read low 0.946 | S. cerevisiae deletion strains, locus YFR028C, strain CDC14, active compounds read low 0.985 | S. cerevisiae deletion strains, locus YIL147C, strain SLN1, active compounds read low 0.934 | S. cerevisiae deletion strains, locus YJL128C, strain PBS2, active compounds read low 0.911 | S. cerevisiae deletion strains, locus YJR016C, strain ILV3, active compounds read low 0.969 | S. cerevisiae deletion strains, locus YKL193C, strain SDS22, active compounds read low 0.97 | S. cerevisiae deletion strains, locus YMR001C, strain CDC5, active compounds read low 0.971 | S. cerevisiae deletion strains, locus YMR277W, strain FCP1, active compounds read low 0.979 | S. cerevisiae deletion strains, locus YNL006W, strain LST8, active compounds read low 0.971 | S. cerevisiae deletion strains, locus YNL161W, strain CBK1, active compounds read low 0.954 | S. cerevisiae deletion strains, locus YNL207W, strain RIO2, active compounds read low 0.964 | S. cerevisiae deletion strains, locus YNL222W, strain SSU72, active compounds read low 0.969 | S. cerevisiae deletion strains, locus YOL078W, strain AVO1, active compounds read low 0.981 | S. cerevisiae deletion strains, locus YOR329C, strain SCD5, active compounds read low 0.977 | S. cerevisiae deletion strains, locus YPL209C, strain IPL1, active compounds read low 0.97 | S. cerevisiae deletion strains, locus YPR025C, strain CCL1, active compounds read low 0.973 | S. cerevisiae deletion strains, locus YPR106W, strain ISR1, active compounds read low 0.994 | S. cerevisiae deletion strains, locus YPR111W, strain DBF20, active compounds read low 0.982 | S. cerevisiae deletion strains, strain NNK1, active compounds read low 0.996 | S. cerevisiae deletion strains, strain TSCII, active compounds read low 0.977
active: S. cerevisiae deletion strains, locus YDL214C, strain PRR2, active compounds read low 0.319 | S. cerevisiae deletion strains, locus YDR477W, strain SNF1, active compounds read low 0.428 | S. cerevisiae deletion strains, locus YER123W, strain YCK3, active compounds read low 0.199 | S. cerevisiae deletion strains, locus YER133W, strain GLC7, active compounds read low 0.485 | S. cerevisiae deletion strains, locus YFR019W, strain FAB1, active compounds read low 0.264 | S. cerevisiae deletion strains, locus YGR040W, strain KSS1, active compounds read low 0.413 | S. cerevisiae deletion strains, locus YGR052W, strain FMP48, active compounds read low 0.315 | S. cerevisiae deletion strains, locus YGR092W, strain DBF2, active compounds read low 0.266 | [1] 0.335 | [2] 0.324 | S. cerevisiae deletion strains, locus YHR082C, strain KSP1, active compounds read low 0.353 | S. cerevisiae deletion strains, locus YHR205W, strain SCH9, active compounds read low 0.446 | [3] 0.256 | S. cerevisiae deletion strains, locus YJL157C, strain FAR1, active compounds read low 0.315 | S. cerevisiae deletion strains, locus YJR066W, strain TOR1 (second series), active compounds read low 0.286 | [4] 0.302 | S. cerevisiae deletion strains, locus YKL048C, strain ELM1, active compounds read low 0.545 | S. cerevisiae deletion strains, locus YKL067W, strain YNK1, active compounds read low 0.335 | S. cerevisiae deletion strains, locus YKL101W, strain HSL1, active compounds read low 0.378 | S. cerevisiae deletion strains, locus YKL203C, strain TOR2, active compounds read low 0.491 | [5] 0.284 | S. cerevisiae deletion strains, locus YLR133W, strain CKI1, active compounds read low 0.397 | S. cerevisiae deletion strains, locus YLR403W, strain SFP1, active compounds read low 0.482 | S. cerevisiae deletion strains, locus YML070W, strain DAK1, active compounds read low 0.297 | S. cerevisiae deletion strains, locus YMR205C, strain PFK2 (second series), active compounds read low 0.461 | S. cerevisiae deletion strains, locus YNL020C, strain ARK1, active compounds read low 0.342 | [6] 0.274 | S. cerevisiae deletion strains, locus YNL307C, strain MCK1 (second series), active compounds read low 0.233 | S. cerevisiae deletion strains, locus YOL136C, strain PFK27, active compounds read low 0.316 | S. cerevisiae deletion strains, locus YOR061W, strain CKA2, active compounds read low 0.355 | S. cerevisiae deletion strains, locus YOR119C, strain RIO1, active compounds read low 0.467 | [7] 0.315 | S. cerevisiae deletion strains, locus YPL031C, strain PHO85, active compounds read low 0.422 | S. cerevisiae deletion strains, locus YPL153C, strain RAD53, active compounds read low 0.337 | S. cerevisiae deletion strains, locus YPL204W, strain HRR25, active compounds read low 0.399 | [8] 0.368

O=[N+]([O-])c1ccc(C(O)C(O)CO)cc1 (stereo unspecified)
inactive: S. cerevisiae deletion strains, locus YAL013W, strain DEP1, active compounds read low 0.974 | S. cerevisiae deletion strains, locus YBR229C, strain ROT2, active compounds read low 0.981 | [9] 1.01 | S. cerevisiae deletion strains, locus YDR150W, strain NUM1, active compounds read low 1 | S. cerevisiae deletion strains, locus YEL061C, strain CIN8, active compounds read low 1 | S. cerevisiae deletion strains, locus YGR078C, strain PAC10, active compounds read low 0.996 | [1] 1.07 | S. cerevisiae deletion strains, locus YHR087W, strain rtc3, active compounds read low 0.958 | S. cerevisiae deletion strains, locus YJL187C, strain SWE1, active compounds read low 0.993 | S. cerevisiae deletion strains, locus YJR043C, strain POL32, active compounds read low 0.987 | S. cerevisiae deletion strains, locus YJR075W, strain HOC1, active compounds read low 0.988 | S. cerevisiae deletion strains, locus YLR039C, strain RIC1, active compounds read low 0.974 | S. cerevisiae deletion strains, locus YLR058C, strain SHM2 (second series), active compounds read low 0.988 | S. cerevisiae deletion strains, locus YLR085C, strain ARP6, active compounds read low 0.986 | S. cerevisiae deletion strains, locus YLR262C, strain YPT6, active compounds read low 0.963 | S. cerevisiae deletion strains, locus YML094W, strain GIM5, active compounds read low 0.99 | S. cerevisiae deletion strains, locus YMR219W, strain ESC1, active compounds read low 0.994 | S. cerevisiae deletion strains, locus YMR263W, strain SAP30, active compounds read low 1 | S. cerevisiae deletion strains, locus YMR307W, strain GAS1, active compounds read low 0.959 | S. cerevisiae deletion strains, locus YNL153C, strain GIM3, active compounds read low 0.987 | S. cerevisiae deletion strains, locus YNL298W, strain CLA4 (second series), active compounds read low 0.961 | S. cerevisiae deletion strains, locus YNL322C, strain KRE1, active compounds read low 0.996 | S. cerevisiae deletion strains, locus YNR030W, strain Alg12, active compounds read low 0.983 | S. cerevisiae deletion strains, locus YPL055C, strain LGE1, active compounds read low 0.971 | S. cerevisiae deletion strains, locus YPL241C, strain CIN2, active compounds read low 1 | S. cerevisiae deletion strains, locus YPR135W, strain CTF4, active compounds read low 1.02 | S. cerevisiae strains, strain wild type, active compounds read low 0.979
